# Sampled rows, rich in hits. Any-hit rate of the full collection: about 1.1%.
# HTR5A ag: counter-screen for OPRM1-OPRD1 agonists: human HTR5A agonism. HTR5A agonist assay, luminescence, cell-based. actives 0.61% (n = 340,000). activation, % at 9.3 µM. P47898; in the data active means activation mostly above about 9.5%, no sharp cut-off; inactive means mostly below about 7.6%;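 further: 0% = cells with vehicle only and 100% = reference agonist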
# Target sequence (P47898 whole entry, looked up): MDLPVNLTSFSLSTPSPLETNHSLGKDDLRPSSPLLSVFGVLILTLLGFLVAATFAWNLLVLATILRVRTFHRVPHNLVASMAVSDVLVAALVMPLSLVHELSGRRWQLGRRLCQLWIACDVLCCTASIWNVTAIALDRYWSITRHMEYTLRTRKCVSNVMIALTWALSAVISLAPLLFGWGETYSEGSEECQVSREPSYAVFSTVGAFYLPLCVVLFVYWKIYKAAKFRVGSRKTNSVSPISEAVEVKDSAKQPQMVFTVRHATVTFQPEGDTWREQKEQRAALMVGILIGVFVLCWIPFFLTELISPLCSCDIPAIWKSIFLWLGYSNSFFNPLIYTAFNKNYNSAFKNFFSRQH
# OPRM1-OPRD1 inv: inverse agonist of human OPRM1-OPRD1 heterodimerization | cell-based MOR-DOR heterodimer luminescence, inverse agonism | inhibition, % at 9.3 µM | actives 0.21% (n = 340,000); in the data active means inhibition above about 22%, passing the limit was not always enough;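 further: 0% = cells with DMSO and 100% = wells without cells with DMSO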
# HTR5A inv ag: counter-screen for OPRM1-OPRD1 inverse agonists: human HTR5A inverse agonism. P47898. HTR5A cell line, luminescence. inhibition, % at 9.3 µM. actives 0.083% (n = 340,000); in the data active means inhibition mostly above about 23%, no sharp cut-off; inactive means mostly below about 18%;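 further: 0% = cells with DMSO and 100% = no-cell wells with DMSO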
# OPRM1-OPRD1 ag: OPRM1-OPRD1 heterodimerization agonism; AID 504326; cells, luminescence; activation, % at 9.3 µM; P35372+P41143; actives 0.3% (n = 340,000);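 further: 0% = vehicle-treated cells and 100% = reference agonist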
# MOR-DOR ag conf: confirmation of human OPRM1-OPRD1 heterodimerization agonists; AID 504904; activation, % at 9.3 µM; cells, MOR-DOR heterodimerization, luminescence complementation; actives 45% (n = 830); shares compounds with OPRM1-OPRD1 ag;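 further: 0% = vehicle-treated cells and 100% = reference agonist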
# HTR5A ag ctr2: activates human HTR5A in OPRM1-OPRD1 agonist counter-screen | HTR5A agonist counterscreen, cell luminescence | actives 8% (n = 830) | shares compounds with OPRM1-OPRD1 ag | activation, % at 9.3 µM; in the data active means activation above about 17%;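 further: 0% = vehicle-treated cells and 100% = reference agonist response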
# Active calls of the source: *; i = inactive; . = no result shown; ! = not confirmed by another sample. Unless noted, no stated cut-off is given here; in the data, active means activation above about 18%; inactive means the rest.
SMILES,HTR5A ag,OPRM1-OPRD1 inv,HTR5A inv ag,OPRM1-OPRD1 ag,MOR-DOR ag conf,HTR5A ag ctr2
COc1cc(NC(=O)CN2C(=O)C(c3ccccc3)=NC2(C)C)cc(OC)c1,5,6,-15,-1,.,.
CCCc1nc2n[nH]c(N)c2c2c1CCCC2,1,-12,10,2,.,.
COc1ccc(NS(=O)(=O)c2cccc(C(=O)NC3CCN(Cc4ccccc4)CC3)c2)cc1,1,-4,-7,1,.,.
CCOC(=O)C1(CCCc2ccccc2)CCN(Cc2cnn(C)c2)CC1,-3,i,9,98*,115*,-2
O=C(Nc1cccc(-c2nc3ccccc3[nH]2)c1)c1cccc(NC(=O)c2ccco2)c1,7,-459,13,88*,-2,-1
Cc1ccc(Nc2cc(C)nc3c(C)cccc23)cc1,-1,-136,3,29*,15,-1
Cc1nnsc1C(=O)NNc1ccc(C(C)C)cc1,3,14,-50,-3,.,.
CCOc1cccc(NCc2cc3c(C(C)(C)C)nn(-c4ccccc4)c3[nH]c2=O)c1,6,-4,-16,1,.,.
CCOC(=O)C1(CCOc2ccccc2)CCN(Cc2cccn2-c2cccnc2)CC1,-2,i,5,224*,240*,1
CC(C)[C@H](NC(=O)c1c(F)cccc1F)C(=O)Nc1cccc(Br)c1,8,-126,-32,22*,12,0
COc1ccccc1NC(=O)CN1CCN(c2ccc(Cl)cc2)CC1,-4,-5,10,1,.,.
Cc1ccc(NC(=S)N(C)Cc2cn(C)c3ccccc23)cc1,1,13,9,-2,.,.
COc1ccc(CN2CCC(n3nccc3NC(=O)CCc3ccccc3)CC2)c(C)c1C,-1,-117,-2,23*,4,-2
COc1ccc2sc(-c3ccccc3OC)c(-c3ccc(OC)c(F)c3)c2c1,4,2,2,0,.,.
CN(C)C(CNC(=O)c1ccc(Br)cc1)c1ccco1 (configuration not stated),2,-206,-6,43*,37*,-2
Cc1cc(C)n(-c2ccc(C(=O)Nc3cccc(S(=O)(=O)N4CCCC4)c3)cc2)n1,4,-4,13,1,.,.
CCc1ccc(Nc2n[n+](-c3ccccc3)c(-c3c(Cl)cccc3Cl)s2)cc1,12,-153,-5,27*,73*,10
O=C(CSc1ccccc1)Nc1ccc(-c2nc3ccccc3[nH]2)cc1,8,-111,-32,22*,5,-2
Cc1cc(/C=C(\C#N)c2nc3ccccc3[nH]2)c(C)n1C,13*,-138,-3,27*,3,7
CN(C)C(CNC(=S)Nc1ccc(F)cc1)c1cccnc1 (configuration not stated),2,i,9,112*,-2,-3
COc1ccc(C[C@H]2CN3C(=NC[C@@H]3Cc3ccccc3)N2CCNC(=O)c2ccc(C)c(Br)c2)cc1,8,-126,1,22*,0,-2
COc1ccc(C(CNC(=O)Cc2cccs2)N(C)C)cc1 (configuration not stated),0,i,-3,85*,-5,-4
CN1CCN(Cc2nc3ccccc3c(=O)n2Cc2nc(-c3ccc4ccccc4c3)cs2)CC1,9.0*,-98,-36,20*!,49*,-1
Cc1cc(NC(=O)CSc2nc(=O)n3cc(Cl)ccc3n2)no1,1,9,-2,-1,.,.
CCOC(=O)C1(Cc2ccccc2)CCN(Cc2cccn2-c2nccs2)CC1,-2,-192,5,27*,224*,6
SMILES,HTR5A ag,OPRM1-OPRD1 inv,HTR5A inv ag,OPRM1-OPRD1 ag,MOR-DOR ag conf,HTR5A ag ctr2
O=C(NCCn1cccn1)C1CCC(=O)N(CCc2cccc(F)c2)C1 (configuration not stated),5,9,3,-2,.,.
COc1ccc(-c2nc(CN3CCC(c4ccccc4)CC3)c(C)o2)cc1OC,4,-22,6,4,.,.
Cc1ccc(S(=O)(=O)/N=C2/C=C(Sc3ncn[nH]3)C(=O)c3ccccc32)cc1,10,-125,-21,23*,5,-6
COC(=O)NCC(c1ccc2c(c1)OCO2)N1CCN(c2ccccc2)CC1 (configuration not stated),0,i,-4,217*,193*,1
O=C(Nc1ncc(Cc2ccc(SC(F)F)cc2)s1)c1ccc(OC(F)F)cc1,1,-98,-42,19*,16,1
Cc1cc(Cl)ccc1OCCCC(=O)N/N=C/c1cccc([N+](=O)[O-])c1,5,-110,-9,21*,2,-7
CCN1CCN(CC(O)COc2ccc(C)c(C)c2)CC1 (configuration not stated),2,-125,-7,25*!,0,3
COC(=O)C1=C(C)N(Cc2ccccc2)C(=NCCc2c[nH]c3ccccc23)N[C@H]1c1cccc(C(F)(F)F)c1,13,-100,-36,22*,1,2
CC(=O)c1sc(NC(C)c2ccccc2)nc1C (configuration not stated),0,1,-5,0,.,.
CN(C)C(CNC(=O)Cc1cccc(C(F)(F)F)c1)c1ccco1 (configuration not stated),0,-299,0,63*,22*,-3
O=C(Nc1ccc2c(c1)OCCO2)c1cncc(Br)c1,5,14,-14,-2,.,.
COc1ccc(C(=O)OCC(=O)N(C)C2CCS(=O)(=O)C2)cc1Br (configuration not stated),-2,-298,10,76*,-1,0
O=P(CCCCCCCCCP(=O)(c1ccccc1)c1ccccc1)(c1ccccc1)c1ccccc1,6,-112,-43,21*,-1,-5
CC(=O)OC1CCC(OC(C)=O)c2c1n([O-])c(C)c(C)[n+]2=O (configuration not stated),2,10,5,-2,.,.
Cc1ccc(NC(=O)CSc2nc3c([nH]c4ccccc43)c(=O)n2C)cc1,3,-185,-7,31*,-4,1
C=CCn1c(O)c(C2=c3ccccc3=NC2=O)sc1=Nc1ccc(O)cc1,-8,-195,21,38*,15,3
CCCn1c(=O)c(-c2nc3ccccc3[nH]2)c(O)c2ccccc21,1,-50,0,10,.,.
O=C(O)c1ccccc1C(=O)Nc1ccc(Br)c(C(F)(F)F)c1,-4,6,-5,-1,.,.
COc1cc2c(cc1NC(=O)c1cncc(Br)c1)oc1ccccc12,-1,-10,3,2,.,.
N=C(N)SCc1cn(-c2ccccc2)nc1-c1ccc(Br)cc1,8,-109,-18,20*,1,3
